Experimental data from PubChem BioAssay (Tox21).
Inconclusive results are not listed. Activity calls are given as the source filed them. Calls come from the whole dose curve.

Test: qHTS assay to identify small molecule agonists or antagonists of the thyroid stimulating hormone receptor (TSHR) signaling pathway - wild type cell line counter screen (AID 1259384)
Conditions: HEK293 wild type, cAMP HTRF counter-screen; series mostly up to 92.4 µM
Procedure, shortened: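 Counter screen in untransfected Hek293: compounds (15-point titration, triplicate) plus phosphodiesterase inhibitor Ro20-1724 added after 18 h plating; 30 min RT. Intracellular cAMP via competitive d2/cryptate immunoassay, 1 h incubation.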

| Structure (SMILES) | outcome |
| --- | --- |
| CCN(CC)C(=O)SCc1ccc(Cl)cc1 | inactive |
| O=C(Nc1ccc(Br)cc1)c1cc(Br)cc(Br)c1O | inactive |
| CNC(=O)Oc1cccc2c1OC(C)(C)O2 | inactive |
| CC(C)=CC1C(C(=O)OCc2coc(Cc3ccccc3)c2)C1(C)C (stereo not drawn) | inactive |
| CN(C)c1ccc(C(=O)c2ccc(N(C)C)cc2)cc1 | inactive |
| N#Cc1cc(Br)c(O)c(Br)c1 | inactive |
| O=[N+]([O-])c1ccc(O)c([N+](=O)[O-])c1 | inactive |
| CCN(CC)C(=O)/C(Cl)=C(\C)OP(=O)(OC)OC | inactive |
| COP(=S)(OC)Oc1ccc([N+](=O)[O-])cc1 | inactive |
| O=S(=O)(Oc1ccc(Cl)cc1)c1ccc(Cl)cc1 | inactive |
| N#CC(Br)Br | inactive |
| Nn1cnnc1 | inactive |
| CC(O)CCO (stereo not drawn) | inactive |
| CCOc1cc(Oc2ccc(C(F)(F)F)cc2Cl)ccc1[N+](=O)[O-] | inactive |
| CC(C)c1ccc(CO)cc1 | inactive |
| O=C1C=CC(=O)C=C1 | inactive |
| CCOCN(C(=O)CCl)c1c(C)cccc1CC | inactive |
| C=CCc1ccc(OC)cc1 | inactive |
